SF-1 inh: blocks the human nuclear receptor SF-1. AID 525. inhibition, % at 10 µM. CHO-K1 Gal4-SF-1 LBD luciferase reporter. Q13285. 0.55% of 65,000 active;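 active = inhibition above the mean inhibition of all tested compounds plus 3 SD, cut at about 48% in these data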;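 note: 0% = SF-1 transfected cells with DMSO and 100% = mock-transfected cells lacking SF-1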
Target sequence (Q13285 whole entry, looked up, the tested form may be a part): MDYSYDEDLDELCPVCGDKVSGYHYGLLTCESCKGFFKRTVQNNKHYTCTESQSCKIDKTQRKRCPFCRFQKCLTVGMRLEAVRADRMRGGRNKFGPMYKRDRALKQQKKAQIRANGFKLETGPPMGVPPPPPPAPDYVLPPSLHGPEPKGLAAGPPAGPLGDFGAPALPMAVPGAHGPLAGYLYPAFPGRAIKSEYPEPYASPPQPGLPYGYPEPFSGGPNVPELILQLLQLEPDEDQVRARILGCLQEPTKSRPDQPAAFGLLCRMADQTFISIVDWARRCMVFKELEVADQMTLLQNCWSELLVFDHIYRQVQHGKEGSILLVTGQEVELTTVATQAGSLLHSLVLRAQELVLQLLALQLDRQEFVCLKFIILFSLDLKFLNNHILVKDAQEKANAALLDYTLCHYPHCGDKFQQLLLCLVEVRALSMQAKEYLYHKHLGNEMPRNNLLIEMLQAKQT
The depositor's hits bear a star. Shown is part of a subset that was picked to be rich in hits.

Results for O=C(/C=C\Nc1cccc(F)c1)c1ccc2c(c1)OCO2 ?
SF-1 inh: 58*

Results for COc1ccc(-c2cc(C(F)(F)F)nc(SCC(=O)Nc3cc(C)on3)n2)cc1OC ?
SF-1 inh: 23

Results for COc1cc(C2C(C#N)=C(C)NC3=C2C(=O)c2ccccc23)cc(OC)c1OC (centres undefined) ?
SF-1 inh: 82*

How did O=C(NCc1cccs1)c1cc2c(s1)CCCC2 do in these assays?
SF-1 inh: -25

Results for CCOC(=O)c1cnn2c(C)cc(-c3ccccc3)nc12 ?
SF-1 inh: -65

What do the screens show for `Cc1c(S(=O)(=O)Nc2cc(Cl)ccc2Cl)c(=O)n(C)c(=O)n1C`?
SF-1 inh: 14

How did Cc1ccc2[nH]c3c(N4CCCCCC4)ncnc3c2c1 do in these assays?
SF-1 inh: 74*

Results for COC(=O)c1c(C)[nH]c(C(=O)OCc2ccc(F)cc2)c1C ?
SF-1 inh: -60

Results for CCOCC(=O)Nc1ccc(S(=O)(=O)NCCc2ccccc2)cc1 ?
SF-1 inh: 1

What do the screens show for `O=C(CN1CCN(CC(=O)Nc2ccccn2)CC1)Nc1ccccn1`?
SF-1 inh: 8

How did COc1ccccc1NC(=O)C1C2C=CC3(CN(Cc4cccnc4)C(=O)C13)O2 (centres undefined) do in these assays?
SF-1 inh: 13

What do the screens show for `Cc1nnc(Sc2nc(Sc3nnc(C)s3)nc(N3CCN(C)CC3)n2)s1`?
SF-1 inh: 96*

How did CCn1c(SCC(=O)c2ccc(O)c(O)c2)nnc1-c1ccccc1OC do in these assays?
SF-1 inh: 5

What do the screens show for `CCOC(=O)N1CCC(NC(=O)c2ccc(OC)c(CN3CC(=O)N4CCCC4C3=O)c2)CC1` (centres undefined)?
SF-1 inh: -5

What do the screens show for `Cc1cnc(NC(=O)CSc2nnc(-c3ccccc3)o2)s1`?
SF-1 inh: -88

What do the screens show for `Clc1ccc(OCCN2CCN(c3ncnc4sccc34)CC2)cc1`?
SF-1 inh: 90*

What do the screens show for `CCC(=O)Nc1ccc(-c2nnc(-c3ccccc3)o2)cc1`?
SF-1 inh: -34

What do the screens show for `COC(=O)c1ccc2c(=O)n(CCN3CCOCC3)c(SCC(=O)c3ccccc3)nc2c1`?
SF-1 inh: -8

Results for COc1ccc(C)cc1NC(=O)c1cc2c(CO)cnc(C)c2oc1=N ?
SF-1 inh: -24

Results for COc1ccc(C(=O)Nc2nnc(C(F)(F)F)s2)cc1 ?
SF-1 inh: -57

Results for c1ccc2c(c1)CCN(c1ncnc3c1[nH]c1ccccc13)C2 ?
SF-1 inh: 86*

How did Cc1ccsc1C(=O)OCC(=O)Nc1sccc1C(N)=O do in these assays?
SF-1 inh: -74

Results for O=C(CCC1CCCC1)N1CCN(C2CCCC2)CC1 ?
SF-1 inh: 8

How did CC(C)CCn1c(CN2CCN(c3cccc(Cl)c3)CC2)nc2c1c(=O)n(C)c(=O)n2C do in these assays?
SF-1 inh: -6

How did c1ccc2c(-c3nc(-c4ccncc4)no3)cccc2c1 do in these assays?
SF-1 inh: -74

What do the screens show for `COc1ccc2c(c1)[nH]c1c(N3CCN(Cc4ccc5c(c4)OCO5)CC3)ncnc12`?
SF-1 inh: 74*

Results for Cc1ccc2[nH]c3c(N4CCN(Cc5ccc6c(c5)OCO6)CC4)ncnc3c2c1 ?
SF-1 inh: 73*

Results for CCC1Oc2ccccc2N(CC(=O)Nc2ccccc2OC)C1=O (centres undefined) ?
SF-1 inh: -3

What do the screens show for `c1ccc(-c2noc(-c3ccc4c(c3)OCO4)n2)nc1`?
SF-1 inh: 75*

Results for COC(=O)Cc1[nH]nc2c1C(c1cccc(OC)c1OC)C(C#N)=C(N)O2 (centres undefined) ?
SF-1 inh: 6

What do the screens show for `CCOC(=O)C(NC(=O)c1ccccc1)(N1CCCC1=O)C(F)(F)F` (centres undefined)?
SF-1 inh: 8

Results for Cc1csc2nc(CNS(=O)(=O)c3ccc(-c4ccccc4)cc3)cn12 ?
SF-1 inh: 3

Results for COC(=O)c1nn(-c2ccc(-c3ccccc3)cc2)cc1O ?
SF-1 inh: 56*

Results for Cc1cccc2cc(C#N)c(NCCNC(=O)NC3CCCCC3)nc12 ?
SF-1 inh: 15

How did COc1ccc(-c2nc(CS(=O)CC(=O)N3CCCC3)c(C)o2)cc1 (centres undefined) do in these assays?
SF-1 inh: 3

How did CCOC(=O)Cn1c(=O)c2c(nc(Br)n2Cc2ccc(Cl)cc2)n(C)c1=O do in these assays?
SF-1 inh: 0

What do the screens show for `CC(C)Sc1nnc(Nc2ccccc2)s1`?
SF-1 inh: -106

What do the screens show for `COc1ccc(OC)c(-c2cc(C(=O)NCc3ccco3)no2)c1`?
SF-1 inh: 3

Results for Cc1cc(C)n2c3c(c(C#N)c2n1)CCCC3 ?
SF-1 inh: -23

What do the screens show for `CCOC(=O)Cn1c(-c2ccccn2)nc2ccccc21`?
SF-1 inh: 7

How did CCn1c(SCC(=O)c2ccc3c(c2)OCCO3)nnc1C(C)C do in these assays?
SF-1 inh: -18

How did COc1cc(-c2nnc3sc(-c4cccnc4)nn23)cc(OC)c1OC do in these assays?
SF-1 inh: 18

How did Cc1ccccc1NC(=O)C1CC(=O)N(c2ccccc2F)C1 (centres undefined) do in these assays?
SF-1 inh: 16

What do the screens show for `Cc1cc(NC(=O)c2ccc3c(c2)OCCO3)no1`?
SF-1 inh: 51*

Screens: PubChem BioAssay, The Scripps Research Institute Molecular Screening Center
